From PubChem BioAssay AID652067 (The Scripps Research Institute Molecular Screening Center, 2013)
The campaign covered roughly 370,000 compounds. About 5,400 (1.5%) were called active.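 The calls were made as follows: active = activation above the mean of all tested compounds plus 3 SD (cut at about 5.5% in these data); inactive = the rest.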 Shown is part of a subset that was picked to be rich in actives.

tested on: DAF-12 nuclear receptor (Haemonchus contortus); assay: hcDAF-12 driven luciferase reporter activation – cell-based, luminescence, HEK293, lit1-tk-luc reporter, primary screen (AID 652067); details: HEK293 hcDAF-12 lit1-tk-luc reporter, at 6.8 µM, stronger effect = higher value, 0% DMSO, 100% Δ7-dafachronic acid;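 also: 100% = response to 3 µM Δ7-dafachronic acid high control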

SMILES | activation
C[C@@H]1CN([C@@H](C)CO)C(=O)c2cccc(NC(=O)Nc3cccc4ccccc34)c2O[C@H]1CN(C)S(=O)(=O)c1ccccc1F | -1.14% (inactive)
Clc1ccc(Nc2ccc3ccccc3n2)cc1 | 17.1% (active)
CCOC(=O)[C@]12CCCC=C1N(Cc1ccc(OC)cc1)C(=O)[C@@H]2CC(=O)NCc1cccs1 | -0.39% (inactive)
COc1ccc2cc(CCl)c(Cl)nc2c1 | -0.92% (inactive)
Fc1ccc2nc(COCc3nc4ccc(F)cc4[nH]3)[nH]c2c1 | -1.16% (inactive)
O=C(NC1CCCCN(Cc2cccc(C(F)(F)F)c2)C1=O)c1ccccc1I (centres undefined) | -2.6% (inactive)
COc1cccc(CN2C(=O)CCC2(C)C(=O)NC2CCCCCC2)c1 (centres undefined) | -2.09% (inactive)
O=C(CSc1nc2ccccc2n1Cc1ccccc1)NNC(=S)Nc1ccccc1 | -1.89% (inactive)
Cc1cccc(NC(=S)NC(=O)c2ccc(Br)o2)c1 | 6.48% (active)
COc1cccc(Cn2cc(COC(=O)Nc3ccc(F)cc3)nn2)c1 | -2.13% (inactive)
O=c1[nH]n2c(=O)c3c([nH]c2c1N=Nc1ccccc1)CCC3 | 0.16% (inactive)
COC(=O)[C@]12C[C@H](CC(=O)NCC34CC5CC(CC(C5)C3)C4)C(=O)N(Cc3ccc(Cl)cc3Cl)C1=C[C@H](COCc1ccccc1)O[C@@H]2C | -1.65% (inactive)
O=c1cc(-c2ccccc2)[nH]c2cc(F)ccc12 | -0.52% (inactive)
CN(CC(=O)Nc1ccc(Cl)cc1)C(=O)c1ccc(COc2ccccc2)cc1 | -1.47% (inactive)
Brc1ccc(C2CC(c3ccccc3)=Nc3ccccc3N2)cc1 (centres undefined) | 4.68% (inactive)
O=C(Oc1ccc([N+](=O)[O-])cc1)c1ccc2ccccc2n1 | 8.61% (active)
CCOc1ccc(C(O)Cn2c(=N)n(CCN3CCCCC3)c3ccccc32)cc1 (centres undefined) | -0.25% (inactive)
COc1ccc2c(C(C)c3ccc(N)cc3)cn(C)c2c1 (centres undefined) | -0.33% (inactive)
O=C(NCCCc1ccccc1)[C@H](Cc1ccccc1)NC1(C(=O)NCCc2c[nH]c3ccccc23)CCC1 | 1.93% (inactive)
O=C(O)CN1c2cccc3cccc(c23)S1(=O)=O | 7.97% (active)
COc1cc(/C=N/Nc2nc3ccccc3s2)ccc1O | 11.4% (active)
O=C(OC12CCCN(C1)/C(=C/c1ccccc1)C2)c1ccco1 (centres undefined) | -0.35% (inactive)
CC(C)CN(CC(C)C)C(=O)CN1c2cccc3cccc(c23)S1(=O)=O | 0.46% (inactive)

SMILES | activation
COc1ccc(C2CC=C(C(=O)O)C(c3ccccc3F)N2S(=O)(=O)c2ccc(C)cc2)cc1OC (centres undefined) | -1.61% (inactive)
CCCCCCN1CCS(=O)(=O)N(Cc2ccc(C(F)(F)F)cc2)C(C(=O)OC)C1 (centres undefined) | -2.04% (inactive)
O=c1[nH]c2ccccc2s1 | 1.16% (inactive)
COc1ccc(Cn2cc(COC(=O)N(C)Cc3ccccc3)nn2)cc1 | -0.59% (inactive)
O=C(CSc1nnc(-c2ccccc2)n1Cc1ccco1)Nc1ccccc1-c1ccccc1 | -2.62% (inactive)
COC(=O)c1cc(N2CCNCC2)nc2ccccc12 | 0.41% (inactive)
CN1[C@H](Cc2ccccc2)COc2cccc(N3CCSCC3)c2S1(=O)=O | 3.54% (inactive)
CN(CCc1ccccc1)C(=O)Cn1nc(-c2ccccc2)ccc1=O | -1.21% (inactive)
Cc1ccc(NC(=O)c2csc3c2CCCC3)cc1 | 11.3% (active)
C[C@H](C(=O)N(C)c1ccccc1)[C@@H](O)c1ccc2ccccc2c1 | 0.57% (inactive)
Cc1cc(NC(=O)Nc2ccccc2[N+](=O)[O-])no1 | -0.4% (inactive)
COC(=O)[C@H](C(C)C)N(CCc1cn(Cc2ccccc2)nn1)S(=O)(=O)c1ccc(F)cc1Br | -3.41% (inactive)
CCn1c(Cc2ccc(OC)cc2)nnc1SCC(=O)Nc1ccc(N2CCOCC2)cc1 | 0.15% (inactive)
COC(=O)C1CN(CC(C)C)CCS(=O)(=O)N1Cc1ccc(F)cc1 (centres undefined) | -1.55% (inactive)
O=S1(=O)c2ccc(N3CCN(Cc4ccccc4F)CC3)cc2Oc2ccccc2CN1Cc1cn(Cc2ccc(Cl)cc2)nn1 | 0.96% (inactive)
Cc1ccccc1CS(=O)(=O)Cc1ccc(C(=O)Nc2ccc(Cl)cc2)o1 | -6.56% (inactive)
COc1ccc([C@H]2[C@H](C(C)=O)N3N=Cc4ccccc4C3C23C(=O)OC(C)(C)OC3=O)cc1 (some centres undefined) | -0.72% (inactive)
COc1cccc2sc(Nc3nc(C)c(C(C)=O)s3)nc12 | 6.52% (active)
Cc1[nH]nc2c1C(c1ccc(Br)cc1)NC2=O (centres undefined) | 1.05% (inactive)
C#CCOc1ccccc1/C=C1/C(=O)ON=C1C | 6.39% (active)
N=c1c2c3c(sc2nc2n1CCCCC2)CCCC3 | 0.65% (inactive)
c1ccc(-c2c[nH]c(-c3ccccc3)c2)cc1 | 2.47% (inactive)
CC(CCN1CCC(C(O)(c2ccccc2)c2ccccc2)CC1)Oc1ccc([N+](=O)[O-])cc1Cl (centres undefined) | 6.54% (active)

SMILES | activation
CCC(=O)N(Cc1cc2ccccc2[nH]c1=O)c1ccc(OC)cc1 | -1.6% (inactive)
O=C(O)c1ccccc1-c1ccccc1C(=O)Nc1cccc2ccccc12 | 5.93% (active)
C=CCN1C(=O)[C@H](CC(=O)N2CCN(C(=O)OCC)CC2)[C@@]2(C(=O)OCC)CCCC=C12 | -0.81% (inactive)
CCC(C)C(=O)Nc1cc([N+](=O)[O-])ccc1Cl (centres undefined) | 1.23% (inactive)
CCSc1ccccc1C(=O)NCc1ccc(OC)cc1 | -0.9% (inactive)
COc1ccccc1CCn1cnc(-c2ccccc2)c1C(C)C | 0.67% (inactive)
COc1ccc(C(=O)CSc2nnc(-c3cnccn3)n2-c2ccc(C)cc2)cc1 | -3.92% (inactive)
COC(=O)C1(S(=O)(=O)C2(C(=O)OC)CCCC2)CCCC1 | -1.17% (inactive)
CSCC[C@H](NC(=O)OC(C)(C)C)C(=O)N/N=C/c1cc2ccc(C)cc2nc1Cl | -0.35% (inactive)
COc1cc(C(=O)Nc2ncccc2C)ccc1OCC(=O)N1CCOCC1 | -1.69% (inactive)
CC(=O)Nc1cccc(C(=O)OCN2C(=O)c3ccccc3C2=O)c1 | 1.25% (inactive)
Cc1nn(CCOc2ccccc2)c(=O)n1-c1ccccc1F | 6.6% (active)
CC(=O)O[C@@]1(C(C)=O)CCC2[C@H]3C=C(C)C4=CC(=O)CC[C@@]4(C)C3CC[C@]21C (some centres undefined) | -1.02% (inactive)
Cc1cc(C)cc(NC(=O)C(OC(=O)c2ccc(O)cc2)c2ccccc2)c1 (centres undefined) | 2.07% (inactive)
COC(=O)c1cc2c(c3c4ccccc4n(S(=O)(=O)c4cccc(C)c4)c13)C(=O)N(Cc1ccccc1)C2 | 1.43% (inactive)
Cc1ccc2nc(-c3ccc(CN4CCC(n5cc(-c6ccccc6)[nH]c5=O)CC4)cc3)c(-c3ccccc3)nc2c1 | -2.64% (inactive)
CC(C)Cn1c(CCC(=O)O)ccc1-c1cccs1 | -0.34% (inactive)
COc1cc(SC)ccc1C(=O)Nc1nc(C)cs1 | -4.3% (inactive)
CCOCCCNC(=O)C(NC(=O)Cc1c[nH]c2ccccc12)c1ccc(OC)cc1 (centres undefined) | 5.82% (active)
Cc1ccc(Cc2c(-c3ccc(C)cc3)nc3c4ccccc4ccn23)cc1 | 4.63% (inactive)
Cc1ccc(-c2cn3cc([N+](=O)[O-])ccc3n2)cc1 | 7.66% (active)
Cc1ccc(NC(=O)CNCc2ccccn2)cc1S(=O)(=O)N(C)C | 0.26% (inactive)
C/C(=N/OC(=O)c1cccc(C(F)(F)F)c1)c1cnccn1 | -0.26% (inactive)

SMILES | activation
C(=N\Nc1ccc2ccccc2n1)/c1ccc2c(c1)OCO2 | 7.26% (active)
CCCCNC(=O)OC(C)CNC(=O)OC (centres undefined) | -0.33% (inactive)
Cc1nc2ccc(NC(=O)C(F)(F)F)cc2o1 | 0.11% (inactive)
O=C(Nn1c(-c2ccc(Cl)cc2)nc2ccccc2c1=O)c1cccnc1Cl | 0.57% (inactive)
O=C(Nc1ccc(Br)cc1)OCCN1C(=O)CCC12CCC(c1ccccc1)CC2 (centres undefined) | -1.25% (inactive)
Cc1[nH]c2ccccc2c1-c1ccc(Cl)nn1 | -0.07% (inactive)
CCOc1ccccc1Nc1nnc(SCC(=O)Nc2cc(C)on2)s1 | -3.24% (inactive)
COCCNC(=S)N(C)[C@H]1C[C@H]2c3[nH]c4ccccc4c3CCN2C[C@H]1[C@H](C)O | 1.74% (inactive)
CCSC1(SCC)N=C(N)C2(C#N)C(c3ccccc3)NC(C)=CC12C#N (centres undefined) | -0.75% (inactive)
CC1CC(C)CN(C/C=C/c2ccccc2[N+](=O)[O-])C1 (centres undefined) | 6% (active)
COc1ccc(-c2nnn(Cc3nc(N)nc(N4CCCCC4)n3)n2)cc1 | -2.9% (inactive)
C#CCNC(=O)C[C@H]1C[C@@]2(C(=O)OC)C(=C[C@H](C(C)C)O[C@@H]2C2CC2)N(Cc2ccco2)C1=O | -0.47% (inactive)
CC1CCCCN1CCCNC(=O)Cn1ncc2c([nH]c3ccccc32)c1=O (centres undefined) | 0.15% (inactive)
Cc1nn2c(c1-c1ccccc1)N=C(c1ccco1)CC2c1ccccc1 (centres undefined) | -0.56% (inactive)
Cc1cc(OCc2cc(C(=O)NCc3cc(C(C)C)no3)no2)cc(C)c1Cl | 8.95% (active)
Cc1cc(OC(=O)NCCc2ccc(F)cc2)ccc1F | -1.94% (inactive)
COC(=O)C1CN(CCc2ccccc2)CCS(=O)(=O)N1Cc1ccc(F)cc1 (centres undefined) | 1.33% (inactive)
CCNC(=O)COC(=O)/C=C/c1c(C)nn(Cc2cccc(OC)c2)c1Cl | 0.11% (inactive)
COc1ccc(C(=O)COC(=O)c2ccc3ccccc3n2)cc1 | 0.42% (inactive)
CN(C)CCNC(=O)c1[nH]nc2c1CCc1ccccc1-2 | 6.06% (active)
